Bioassay records as filed in PubChem.
Sampled rows, rich in hits. Any-hit rate of the full collection: about 19%.
uPA generation = cell surface uPA generation inhibition; Potency, µM (doses to about 38.3 µM), without a hit: top-dose activity change, negative = inhibition, most hits filed as inhibitors; AID 540303; cell surface uPA generation assay, qHTS; 330,000 tested, 0.31% active; active = well fitted inhibition curve with a large enough effect; inconclusive = small, poorly fitted or top-dose-only effect; inactive = no such curve, though single readings can be large or run the other way; tested in mouse RAW 264.7 cells; also: potency is read from the fitted curve at half-maximal effect; nearly all actives have a fitted effect of over 55% in size
HT1080 IDH1KD tx = kills HT-1080 cells with IDH1 knockdown; HT-1080 IDH1 knockdown viability, ATP luminescence, 48 h; Potency, µM (doses to about 46.1 µM), inactives show top-dose activity, negative = toxicity, usual class: cytotoxic; 360,000 tested, 2% active; AID 686971;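 also: potency is read from the fitted curve at half-maximal effect; 0% = DMSO wells and -100% = cell-free medium wells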
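Knockdown cells (IDH1KD HT-1080) received compounds 2 h after plating at 750 cells/well and were kept 48 h at 37 °C in 5% FBS RPMI. A CellTiter-Glo luminescence read gave % activity for curve fitting.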
IL-1B inflam inh = inflammasome signaling inhibition, IL-1 beta readout; THP-1 LPS/ATP IL-1B secretion, AlphaLISA, 16 h; active compounds read low; activity change, % at 57.5 µM; 360,000 tested, 4.7% active; in the data active = activity change below about -50%; inconclusive = mostly about -30% to -49%
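Secreted IL-1B measured by AlphaLISA bead assay after 16 h compound exposure of THP-1 cells; compounds (final up to 57.5 uM) added 1 h before LPS (250 ng/mL) and ATP (1.25 mM) stimulation; lower signal means less secretion.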
HT1080-NT tox = kills 2HG-producing HT-1080-NT fibrosarcoma cells; HT-1080-NT fibrosarcoma viability, CellTiter-Glo ATP luminescence, 48 h; Potency, µM (highest dose often 46.1 µM), without a hit: at the highest dose activity, negative = less viability, most hits filed as cytotoxic; AID 686970; 360,000 tested, 1.6% active;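 also: NT is the 2HG producing partner of a matched IDH1 knockdown line; potency is read from the fitted curve at half-maximal effect; 0% = DMSO-treated cells and -100% = media-only wells without cells; nearly all actives have a fitted effect of over 55% in size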
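A 48-hour cytotoxicity screen used HT-1080-NT cells plated 2 hours before compound delivery. ATP-based CellTiter-Glo luminescence measured viability, normalized to DMSO and no-cell controls.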
TDP1 cell noCPT = qHTS for Inhibitors of human tyrosyl-DNA phosphodiesterase 1 (TDP1): qHTS in cells in absence of CPT; DT40 Tdp1-/- hTDP1 cells, no CPT, ATP luminescence, 48 h; Potency, µM (series often up to 46.2 µM), for the others: top-dose activity change, negative = growth inhibition, actives largely listed as inhibitors; 420,000 tested, 15% active; also: potency is read from the fitted curve at half-maximal effect; nearly all actives have a fitted effect of over 55% in size
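Readout: luminescence from CellTiter-Glo after 30 min in the dark at RT. Cells: DT40 Tdp1-/- with stable hTDP1, 400/well. Exposure: compounds alone, ≥48 hr, 37 °C.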
DT40 TDP1 CPT = growth inhibition of DT40 Tdp1-/-;hTDP1 cells with camptothecin (screen for TDP1 inhibitors) | Potency, µM (top dose mostly 46.2 µM), inactives show at the highest dose activity change, negative = growth inhibition, hits mostly inhibitors | 420,000 tested, 12% active | chicken DT40 Tdp1-/-;hTDP1 cells + 20 nM CPT, ATP luminescence, 48 h; also: potency is read from the fitted curve at half-maximal effect; nearly all actives have a fitted effect of over 55% in size
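Cell growth measured by CellTiter-Glo luminescence after a minimum 48 h, 37 C compound exposure with 20 nM CPT in Tdp1-knockout DT40 cells stably expressing hTDP1, seeded 400/well; qHTS titration format.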
Starred values were filed as active, the others as inactive; ? = inconclusive; . = no result shown; [ ] = remark or other dose. Unless noted, calls follow the shape of the dose curve; as a rule, active = well fitted curve in the direction sought with a large enough effect; inconclusive = small, poorly fitted or top-dose-only effect, or another doubt; inactive = no such curve, though single readings can be large; an effect the other way counts as inactive or inconclusive. Unless noted, % is scaled to controls: 0 for no effect and ±100 for the full control effect.

SMILES	uPA generation	HT1080 IDH1KD tx	IL-1B inflam inh	HT1080-NT tox	TDP1 cell noCPT	DT40 TDP1 CPT
Cc1ccc(C)c(NC(=O)C2C3CCCC2C3c2ccccc2)c1 (configuration not stated)	3%	3%	0	12%	-16%	?
CCN1CCN(C(=O)c2ccc(S(=O)(=O)Nc3ccccc3)cc2)CC1	1%	0%	0	20%	-17%	-9%
COc1ccc(-c2csc3ncnc(N4CCN(S(=O)(=O)c5cccs5)CC4)c23)cc1	3%	-10%	2	-13%	?	?
Cc1ccc(SCc2ccc(C(=O)NCc3cccnc3)cc2)cc1	5%	-22%	-6	0%	?	?
CCOC(=O)c1c(C)c(C(=O)Nc2cc(F)ccc2F)c(C)n1C	-9%	?	0	-28%	10µM*	18µM*
COc1ccccc1NC(=O)CCCN1C(=O)C(c2ccccc2)Oc2cccnc21 (configuration not stated)	-12%	2%	0	4%	?	16µM*
CCOC(=O)CN1C(=O)C(=O)N(Cc2ccccc2F)C1=O	-2%	1%	15	9%	6%	10%
Cc1ccc(C2Nc3ccccc3NC3=C2C(=O)CC(C)(C)C3)c(O)c1 (configuration not stated)	-7%	-5%	7	2%	-29%	-29%
Cc1cc(N(C)C)cc(C)c1/C=C/c1ccnc2ccccc12	.	.	.	.	11µM*	14µM*
Cc1ccccc1NC(=O)c1ccc2c(O)c(S(=O)(=O)c3ccccc3)c(=O)[nH]c2c1	2%	8%	-3	-3%	14%	-12%
CC[C@@]1(c2ccccc2C)C(=O)N(C(=O)OC)N1C(=O)OC	12%	15%	-58*	9%	?	13µM*
CC1(C)NC(=O)N(c2ccc([N+](=O)[O-])c(C(F)(F)F)c2)C1=O	11%	0%	6	9%	4.6µM*	19µM*
COc1cc(C(=O)OCC(=O)NC2CCCCCC2)ccc1OCC(C)C	20%	8%	0	11%	3.3µM*	?
Cc1ccc(C)c(-c2nc3ccc(N)cc3[nH]2)c1	-3%	-14%	65	0%	15µM*	23µM*
Cc1cccc(-n2nc([N+](=O)[O-])c(=NC3CCN(Cc4ccccc4)CC3)n2O)c1	2.8µM*	1%	0	-6%	12µM*	8.2µM*
CC(=O)Nc1ccc(Nc2cc(-c3ccccc3)nc3ncnn23)cc1	-1%	-18%	?	-6%	-17%	-22%
COc1ccc(N2CCN(C(CNS(=O)(=O)c3c(C)cc(C)cc3C)c3ccco3)CC2)cc1 (configuration not stated)	.	.	.	.	26µM*	?
Cc1ccc2ncccc2c1N	4%	21%	-13	0%	-18%	-15%
CC12CC(NC(=O)N1CCc1ccccc1)c1cc(Cl)ccc1O2 (configuration not stated)	3%	3%	-16	1%	21µM*	?
CCCCOc1cccc(C(=O)N(Cc2sccc2C)C2CCS(=O)(=O)C2)c1 (configuration not stated)	.	.	.	.	15µM*	?
COc1ccccc1CCNC(=O)C(C)Sc1nc(-c2ccccc2)cc(C(F)(F)F)n1 (configuration not stated)	.	.	.	.	15µM*	16µM*
CC1=C(c2ccc(Cl)cc2)S(=O)(=O)NC1=NCCCN1CCN(c2cc(C)ccc2C)CC1	.	.	.	.	5.2µM*	2.6µM*
COc1cc(CN2CCN(Cc3ccccc3C(F)(F)F)CC2)cc(OC)c1OC	2%	-7%	-22	7%	26µM*	?
C#CC(=O)CC1(CN(Cc2ccccc2)C(=O)OC(C)(C)C)CCCCC1	?	-11%	?	-13%	10µM*	12µM*
COc1ccc(CNCCS(=O)(=O)NCc2ccc(OC)cc2)cc1	18%	0%	35	4%	-4%	5%
SMILES	uPA generation	HT1080 IDH1KD tx	IL-1B inflam inh	HT1080-NT tox	TDP1 cell noCPT	DT40 TDP1 CPT
CCN(C(=O)Cn1c(=O)oc2cc(S(=O)(=O)N3CCCCC3)ccc21)c1ccccc1	.	.	.	.	-28%	-6%
Cc1ccc(/C(O)=C/c2nc3ccccc3oc2=O)cc1	-8%	23µM*	.	-12%	?	-27%
CN(C(=O)Nc1ccc(C(C)(C)C)cc1)C1CCCCC1	0%	-4%	12	13%	-5%	-25%
O=C(CN1CCCc2ccccc21)N/N=C/c1c(O)ccc2ccccc12	-11%	?	50	?	3.7µM*	4.1µM*
CN1CCN(C(=O)CCN2C(=O)c3ccccc3S2(=O)=O)CC1	6%	1%	3	2%	5%	-4%
O=C(NCC(=O)N1CCCC1)c1ccc(Cl)cc1	3%	24%	-1	2%	-2%	-2%
CCn1c2ccccc2c2n[nH]c(=S)nc21	47%	0%	-2	13%	?	-28%
COc1ccc(NC(=O)O[C@@H](C)[C@@H]2CN3CCc4c([nH]c5ccc(-c6ccc(OC)cc6)cc45)[C@@H]3C[C@@H]2N(C)C(=O)Nc2ccc(OC)cc2)cc1	.	-23%	-6	-23%	13µM*	?
CCOC(=O)C1(CCCc2ccccc2)CCN(C2CCSCC2)CC1	-23%	-6%	14	1%	13µM*	16µM*
CCOc1ccc(S(=O)(=O)c2c(C(=O)c3ccc(C)cc3)cnc3cc4c(cc23)OCCO4)cc1	4%	10%	?	-1%	-26%	-28%
O=C(COc1cc(F)ccc1[N+](=O)[O-])Nc1cccc(S(=O)(=O)NC2=NCCC2)c1	-38%	?	-2	?	-20%	-28%
CC(C)CC1C(=O)N(Cc2cn(CCC3OCCO3)nn2)CCS(=O)(=O)N1Cc1ccc(-c2ccc(F)cc2)cc1 (configuration not stated)	.	?	-29	?	23µM*	?
Cc1ccccc1CN1CCNC(=O)C1CC(=O)NC1CCCCCCC1 (configuration not stated)	2%	-15%	-13	-14%	-23%	?
Cc1ccsc1C(=O)N1CCC1(C)C(=O)Nc1cccc(C#N)c1 (configuration not stated)	.	-1%	-11	0%	?	?
Cc1ccc(NC(=O)CCCN2C(=O)C(c3ccccc3)Oc3cccnc32)c(C)c1 (configuration not stated)	.	8%	-6	19%	-26%	?
Clc1ccc2nc(-c3ccc(Cl)nc3)[nH]c2c1	2%	-29%	-68*	-16%	?	?
COc1cnc(-c2ccccn2)nc1Oc1cccc(Cl)c1	-4%	2%	5	-2%	8.2µM*	18µM*
COc1ccc(-c2nc3ccccc3c(=O)n2N)cc1	3%	-1%	-29	15%	-23%	-3%
